SMILES strings stand for the structures. Over roughly 1,000 compounds, “relative growth recovery (pomalidomide 10 uM = 100%, DMSO = 0%)” has its median near -1.6; the highest 2% begin near 21. Only a selection was taken, and the highest values are over-represented in it overall.

For this assay, the system named is HEK293FT dCK*-IKZF1. The assay is described as follows: relative growth recovery (pomalidomide 10 uM = 100%, DMSO = 0%); higher = more growth rescue (IKZF1 fusion degradation). The note with it: compound concentration: 5 uM; AraC concentration: 0.3 uM; overnight pretreatment + 4 days AraC. The method, then:
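Growth recovery screen of the molecular-glue-like (Specs) library. HEK293FT cells expressing a dCK*-IKZF1 fusion (primary) or dCK* alone (counter) were pretreated overnight with compound at 5 uM, then given 0.3 uM AraC for 4 days. Hoechst nuclei were counted by imaging. Primary: normalised to pomalidomide (100%) and DMSO (0%), mean of 2 replicates. Counter: normalised to no-AraC (100%) and AraC+DMSO (0%), single replicate.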
On to `Cc1ccnc(NS(=O)(=O)c2ccc(NC(=O)c3ccccc3C)cc2)n1`, for which the relative growth recovery was -1.84%.
In the case of `Cc1cnc(Nc2cccc(C3CCN(C(=O)CC4CCCCC4)CC3)n2)s1`, the relative growth recovery was -13.5%.
Regarding `Cc1cc(C)nc(NS(=O)(=O)c2ccc(NC(=O)CSc3nc4c(cc3C#N)CCC4)cc2)n1`, the relative growth recovery was -6.17%.
In the case of `Cc1nn(C)c(C)c1/C=C/C(=O)N1CCC(c2cc3ccccc3c(Nc3nccs3)n2)CC1`, the relative growth recovery is 51.1%.
The same measure for `CC(=O)Nc1cccc(Oc2ccc3c(c2)C(=O)N(c2ccc(OC(C)=O)cc2)C3=O)c1`: -2.76%; for `CN(CCN1CCC(C(=O)O)CC1)c1cccc2c1C(=O)N(C1CCC(=O)NC1=O)C2=O` (configuration not stated): 5.47%; for `CC(=O)Nc1ccc(S(=O)(=O)N(C#N)c2nc(C)cc(C)n2)cc1`: 4.26%.
The same measure for `O=S(=O)(Nc1ccc(S(=O)(=O)Nc2ncccn2)cc1)c1ccc(Cl)cc1`: -4.2%; for `Cc1ccn2cc(C(=O)N3CCCC3c3cccc(Nc4nc(C)c(C)s4)n3)nc2c1` (configuration not stated): 39.7%.
Regarding `Cn1nccc1/C=C/C(=O)N1CCCC(c2cc3ccccc3c(Nc3nccs3)n2)C1` (configuration not stated), the relative growth recovery is -10.2%.
Turning to `Cc1nc(Nc2cccc(C3CCN(C(=O)CCc4c(C)n[nH]c4C)CC3)n2)sc1C`, the relative growth recovery came out at 26%.
As for `CC(=O)N1CCCCC1c1csc(Nc2ccccn2)n1` (configuration not stated), the figure is 1.36%; as for `Cc1cnc(Nc2cccc(C3CN(C(=O)C45CC6CC(CC(C6)C4)C5)CCO3)n2)s1` (configuration not stated), -2.75%; as for `Cc1cccc(Nc2nc(-c3sc(NC(=O)c4ccccc4)nc3C)cs2)n1`, 121%.
Turning to `CC(C)Cc1nc2ccccc2n1CC(=O)N1CCC(Cc2cccc(Nc3nccs3)n2)CC1`, the relative growth recovery was -1.89%.
Turning to `Cc1cc(C)nc(NS(=O)(=O)c2ccc(Nc3nc(-c4cccnc4)cs3)cc2)n1`, the relative growth recovery stood at -1.15%.
As for `COc1cc(NS(=O)(=O)c2ccc(NC(=O)COc3ccc(C)cc3)cc2)nc(OC)n1`, the figure is 1.75%; as for `COc1ccc(NS(=O)(=O)c2ccc(N)cc2)nn1`, 3.75%.
Take `CCOc1ccccc1OCC(=O)Nc1ccc(S(=O)(=O)Nc2ccccn2)cc1`: the relative growth recovery is -1.77%.
The same measure for `CCCc1cnc(Nc2cccc(C3(CO)CCN(C(=O)C4CCCCC4)CC3)n2)s1`: -17%.
Regarding `COc1ccc(-c2csc(Nc3ccc(S(=O)(=O)Nc4cc(OC)nc(OC)n4)cc3)n2)cc1`, the relative growth recovery was -2.94%.
For the compound `Cc1cnc(Nc2cccc(C3CN(C(=O)C4CCCC4)CCO3)n2)s1` (configuration not stated), the relative growth recovery was -12.3%.
`O=C(Nc1ccc(S(=O)(=O)Nc2ncccn2)cc1)c1ccc([N+](=O)[O-])cc1`: the relative growth recovery is -0.33%.
Turning to `CC(C)(C)C(=O)NC1(C(=O)N2CCC(c3cccc(Nc4ncc(Cl)s4)n3)CC2)CCCCC1`, the relative growth recovery amounted to -18.6%.
The same measure for `Cc1csc(Nc2cccc(C3CCCN3C(=O)c3ccc4[nH]c(C(C)C)nc4c3)n2)n1` (configuration not stated): 36.3%; for `COc1ccc(CCC(=O)N2CCOC(c3cccc(Nc4nc(C)cs4)n3)C2)cc1` (configuration not stated): 32.4%.
Regarding `Cc1cc(NS(=O)(=O)c2ccc(NC(=O)c3ccccc3C)cc2)nc(C)n1`, the relative growth recovery was -1.93%.
Turning to `Cc1csc(Nc2cccc(C3CN(C(=O)CCc4nc(C)no4)CCO3)n2)n1` (configuration not stated), the relative growth recovery is 5.6%.
The same measure for `Cc1ccnc(NS(=O)(=O)c2ccc(NS(=O)(=O)c3ccc(F)cc3)cc2)n1`: -0.59%; for `CC(Oc1ccccc1)C(=O)Nc1ccc(S(=O)(=O)Nc2ncccn2)cc1` (configuration not stated): -0.515%; for `COc1ccc(C(=O)Nc2ccc(S(=O)(=O)Nc3ncccn3)cc2)c(OC)c1`: -1.31%.
`CC(=O)Nc1cccc(-c2csc(Nc3cccc(C)n3)n2)c1`: the relative growth recovery is 5.18%.
For the compound `COc1ccc2[nH]c(SCC(=O)Nc3ncccn3)nc2c1`, the relative growth recovery was 1.53%.
For the compound `Cc1nc(/C=C/C(=O)N2CCC(c3cc4ccccc4c(Nc4nccs4)n3)CC2)cs1`, the relative growth recovery was found to be -17.8%.
Regarding `Cc1cc(C)nc(NS(=O)(=O)c2ccc(NC(=O)c3ccccc3I)cc2)n1`, the relative growth recovery is -0.26%.
As for `Nc1ccc(Oc2ccc3c(c2)C(=O)N(c2ccccc2)C3=O)cc1`, the figure is 2.54%; as for `Cc1cc(C)nc(NS(=O)(=O)c2ccc(/N=C3/NC(=O)CS3)cc2)n1`, -0.9%; as for `O=C(Cc1cccs1)Nc1ccc(Oc2ccc3c(c2)C(=O)N(c2ccc(O)cc2)C3=O)cc1`, -1.26%.
For `Cc1csc(Nc2cccc(C3CN(CC(=O)NCc4ccccn4)CCO3)n2)n1` (configuration not stated), the relative growth recovery came to 8.57%.
As to `COc1ccc(OCCCC(=O)Nc2ccc(S(=O)(=O)Nc3ncccn3)cc2)cc1`, the relative growth recovery was -3.56%.
As for `CCCCCOC(=O)c1ccc(N2C(=O)c3ccc(Oc4ccc(N)cc4)cc3C2=O)cc1`, the relative growth recovery was 1.57%.
Take `O=C(c1cccc2ncccc12)N1CCOC(c2cccc(Nc3nccs3)n2)C1` (configuration not stated): the relative growth recovery was -7.12%.
Regarding `Cc1csc(Nc2cccc(C3CCCN3C(=O)CCCc3ccc(F)cc3)n2)n1` (configuration not stated), the relative growth recovery is 0.885%.
Turning to `Cc1cnc(Nc2cccc(C3CCN(C(=O)C4(N)CCCCC4)CC3)n2)s1`, the relative growth recovery is -17.6%.
Regarding `Cc1ccc(/C=C/C(=O)Nc2ccc(S(=O)(=O)Nc3ncccn3)cc2)cc1`, the relative growth recovery is -2.17%.
Regarding `Cc1nc(Nc2cccc(C3CN(C(=O)CCc4c(C)n[nH]c4C)CCO3)n2)sc1C` (configuration not stated), the relative growth recovery came to -0.835%.
As to `Cc1ccc(C(C)C)c(OCC(=O)Nc2ccc(S(=O)(=O)Nc3ccccn3)cc2)c1`, the relative growth recovery is -1.57%.
As for `COCCC(=O)N1CCC(c2cccc(Nc3nc(C)c(C)s3)n2)CC1`, the figure is 9.99%; as for `CN1CCN(CC(=O)N2CCC(c3cccc(Nc4ncc(-c5ccccc5)s4)n3)CC2)CC1`, -17.9%.
As for `Cc1csc(Nc2cccc(C3CCN(CC(=O)NCc4ccccn4)CC3)n2)n1`, the figure is -8.2%; as for `O=C(C1CCCCC1)N1CCC(Cc2cccc(Nc3nccs3)n2)CC1`, 4.47%.
For `Cc1cnc(Nc2cccc(C3(C(=O)NCCO)CCN(C(=O)C4CCCCC4)CC3)n2)s1`, the relative growth recovery was -5.96%.
As for `O=C(Nc1ccc(S(=O)(=O)Nc2ncccn2)cc1)c1cccc(Br)c1`, the relative growth recovery was -4.75%.
Regarding `Cn1nccc1/C=C/C(=O)N1CCCC1c1csc(Nc2ccccn2)n1` (configuration not stated), the relative growth recovery is 2.75%.
On to `Cc1cc(Cl)ccc1OCC(=O)Nc1ccc(S(=O)(=O)Nc2ncccn2)cc1`, for which the relative growth recovery was -2.19%.
On to `Cc1cc(C)c(S(=O)(=O)Nc2ccc(S(=O)(=O)Nc3ncccn3)cc2)c(C)c1`, for which the relative growth recovery came to 6.84%.
Turning to `COCC(=O)N1CCOC(c2cccc(Nc3nc(C)cs3)n2)C1` (configuration not stated), the relative growth recovery was 2.9%.
Turning to `O=C1CCC(N2C(=O)c3ccc(C(=O)O)cc3C2=O)C(=O)N1` (configuration not stated), the relative growth recovery is -0.47%.
As to `COc1cc(NS(=O)(=O)c2ccc(NC(=O)c3ccccc3C(=O)O)cc2)nc(OC)n1`, the relative growth recovery was -4.23%.
The same measure for `CCCOc1ccc(C(=O)Nc2ccc(S(=O)(=O)Nc3nc(C)cc(C)n3)cc2)cc1`: -2.85%.
For `Cc1cc(C)nc(NS(=O)(=O)c2ccc(NC(=O)c3oc4ccccc4c3C)cc2)n1`, the relative growth recovery worked out at -2.64%.
`O=C(CN1CCC(c2cccc(Nc3nccs3)n2)CC1)Nc1ccc(F)cc1`: the relative growth recovery is 9.19%.

(Values after the supplement of paper PMC12340641.)
